Data: PubChem BioAssay (NCI)
“And” between values parts separate entries of the source, which are not always exact repeats. Equal entries are not always repeated. This is part of a sample that, as a whole, favours compounds with a hit. Of some 83,000 tested, about 20% had one in any assay.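 48-hour exposure, single concentration, 96-well plates; percent growth endpoint where 0 means no net growth. Active: below 10.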 Unmarked numbers belong to inactive results. The source made the active and inactive calls.

system: MDA-MB-468 breast; test: NCI-60 one-dose screen, 48 h (100 = growth as untreated, 0 = no growth, -100 = all killed); conditions: 10 µM unless noted

| SMILES | growth |
| --- | --- |
| Cc1cc(NCCCCNc2ccnc3cc(Cl)ccc23)nc(Nc2ccc(C(=O)N3CCCC3)cc2)n1 | -26.6% (active) |
| COc1cc(NC(=O)c2sc3nc4c(cc3c2N)C(O)CCC4)cc(OC)c1 (stereo not given) | 54% |
| CCOC(=O)c1ccccc1NC1=C(Cl)C(=O)c2nc(C)ccc2C1=O | 97.3% |
| CCC(C)(O)CCC(C)(O)CC (stereo not given) | 106% |
| CS(=O)c1cccc(-c2ccc3nc(N)n(-c4ccc(C(F)(F)F)cc4)c(=O)c3c2)c1 (stereo not given) | 84.4% |
| CCN(CC)CCC(CNc1ccnc2cc(Cl)ccc12)c1ccc(OC)cc1 (stereo not given) | 9.36% (active) and -3.58% (active) |
| CCN1CCN(c2nc(NCCNc3ccnc4cc(Cl)ccc34)c3ccccc3n2)CC1 | -28.8% (active) |
| Cc1ccc(Nc2cc(N)nc(N)n2)cc1Cl | 77.8% |
| C=CCOc1c(Br)cc(Br)cc1Br | 96.8% |
| CCC(=O)Nc1ccc(-c2nc(-c3cccc(O)c3)c(-c3ccnc(Br)c3)[nH]2)cc1 | 30.5% |
| O=C1C2=C(Nc3cc([N+](=O)[O-])ccc3N2)OC1c1c2ccccc2cc2ccccc12 (stereo not given) | 37.3% |
| O=C(c1ccc(F)c(F)c1Nc1ccc(I)cc1F)N1CC(O)([C@@H]2CCCCN2)C1 | 25.2% |
| COc1cc(C(=O)c2c(N)ncn2-c2ccccc2)cc(OC)c1OC | 76% |
| CNC1=C(Br)C(=O)c2c(C(=O)OC)c(C)nc(C)c2C1=O | 27.4% |
| O=C(Nc1ccc(Nc2cc(Nc3ccccc3)ncn2)cc1)Nc1cc(C(F)(F)F)ccc1F | 55.3% |
| COc1ccc(-c2cnoc2-c2cc(OC)c3c(c2)OCCO3)cc1 | 20.4% |
| O=C(O)c1ccc(-n2cc(CNc3ccc(Oc4ccccc4)cc3)c(-c3ccccc3)n2)cc1 | 99.8% |
| S=c1[nH]c2cc(Cl)ccc2s1 | 108% |
| O=C(O)c1cc(C(F)(F)F)cc(C(F)(F)F)c1 | 109% |
| CC1=C(C(=O)OCc2ccccc2)C(c2ccc3c(c2)OCO3)n2c(nc3ccccc32)N1 (stereo not given) | 15.8% |
| COc1ccc(Cl)cc1NC(=O)C(Br)C(Br)C(=O)O (stereo not given) | -79% (active) |
| CCCCCCCCCCCCCCCC[N+]1(C)CCOCC1 | -50.9% (active) |
| N#CCCCCCn1c2ccccc2c2c3c(c4c5ccccc5[nH]c4c21)C(=O)N(O)C3=O | -32% (active) |
| O=c1c(Br)ccc(Br)cc1Br | -65.9% (active) |
| Cc1ccccc1CNC(=O)C1CN(c2ccc(Cl)cc2)N(c2ccc(Cl)cc2)C1=O (stereo not given) | 83.2% |
